This note sets out measurements from PubChem BioAssay (NCI).

Some test systems named below: SR leukemia; OVCAR-8 ovarian; OVCAR-5 ovarian; OVCAR-4 ovarian; SK-OV-3 ovarian; IGROV1 ovarian; OVCAR-3 ovarian; HS 578T breast; NCI/ADR-RES ovarian; RPMI-8226 leukemia.
Holding throughout (assay): NCI-60 one-dose screen, 48 h (100 = growth as untreated, 0 = no growth, -100 = all killed)
Common to all, as to conditions: 10 µM unless noted

The structures appear in SMILES notation. About 83,000 compounds went through this panel and 20% of them were active in at least one assay; those are over-represented in the sample as a whole.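 How to read the values: 0–100, growth inhibition (40 = 60% inhibited); 0, no net growth; -100 to 0, cell death (-40 = 40% of starting cells died; -100 = all dead).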 A number with no mark means an inactive call. Activity calls are given as the source filed them. Rule for the calls: active = growth percent below 10; inactive = the rest.

As to `COc1ccc(-c2nnc3n(C)c(=O)c4ccccc4n23)cc1N`, the growth in the experiment with SR leukemia is 21.7%; with OVCAR-8 ovarian it was 33.6%; with OVCAR-5 ovarian it was 45.2%; in the experiment on OVCAR-4 ovarian it was 59.3%; in the experiment on SK-OV-3 ovarian, 22%; with IGROV1 ovarian, 51.9%. The figures for the growth with OVCAR-3 ovarian, with HS 578T breast and with NCI/ADR-RES ovarian were 6.12% (active), 32% and 22.8%, respectively.

`COC(C(=O)[C@@H](O)[C@@H](C)O)[C@@H]1Cc2cc3cc(O[C@H]4C[C@@H](O[C@H]5C[C@@H](O)[C@H](O)C(C)O5)[C@H](O)C(C)O4)c(C)c(O)c3c(O)c2C(=O)[C@H]1O[C@H]1C[C@@H](O[C@H]2C[C@@H](O[C@H]3C[C@@H](O)[C@H](OC)C(C)O3)[C@@H](O)C(C)O2)[C@H](O)C(C)O1` (some centres undefined): the growth was 3.51% (active) in the experiment with SR leukemia; 7.56% (active) in the experiment on OVCAR-8 ovarian; 14.8% with OVCAR-5 ovarian; 11.8% in the experiment with OVCAR-4 ovarian; 19.1% with SK-OV-3 ovarian; 16.9% in the experiment with IGROV1 ovarian. For the same compound, the growth in the experiment with OVCAR-3 ovarian was 5.62% (active); with HS 578T breast it was 20.3%.

For the compound `C#CCOc1cccc(Nc2ncnc3c(NC(=O)C=C)cccc23)c1`, the growth in the experiment on SR leukemia was 9.57% (active); in the experiment with OVCAR-8 ovarian, 4.27% (active); in the experiment with OVCAR-5 ovarian, 88%; in the experiment on OVCAR-4 ovarian it was 73.9%; in the experiment with SK-OV-3 ovarian, 49%; with IGROV1 ovarian it was 31%. The results for the growth in the experiment on OVCAR-3 ovarian, in the experiment on HS 578T breast and with NCI/ADR-RES ovarian were 10.9%, 25% and 18.1%, respectively.

For the compound `CCOC(=O)c1cc(-c2ccc([N+](=O)[O-])cc2)n(-c2ccc(C(=O)O)c(O)c2)c1C`, the growth was 67.1% in the experiment on SR leukemia; -3.07% (active) with RPMI-8226 leukemia; 38.6% in the experiment on OVCAR-8 ovarian; 52% in the experiment on OVCAR-4 ovarian; 95.6% in the experiment with SK-OV-3 ovarian; 67.8% in the experiment on HS 578T breast. Further, the growth in the experiment with NCI/ADR-RES ovarian was 57.5%.

On to `O=C1c2cccc3cccc(c23)C(=O)N1N1C(=O)c2cccc3c(N4CCOCC4)ccc(c23)C1=O`, for which the growth with SR leukemia was 92.4%; with RPMI-8226 leukemia, 106%; with OVCAR-8 ovarian, 96.2%; in the experiment on OVCAR-4 ovarian, 108%; with SK-OV-3 ovarian it was 90%; with IGROV1 ovarian it was 95.6%. Further, the growth in the experiment on NCI/ADR-RES ovarian was 92%.

For the compound `N#CC1=C(N)Oc2c(sc3c(Br)cccc23)C1c1ccc(F)cc1` (centres undefined), the growth in the experiment on SR leukemia was 5.83% (active); with OVCAR-8 ovarian, 25.3%; in the experiment with OVCAR-5 ovarian it was 30.9%; in the experiment on OVCAR-4 ovarian, 56.4%; with SK-OV-3 ovarian, 37.4%; in the experiment on IGROV1 ovarian, 26.9%. The growth in the experiment with OVCAR-3 ovarian was 9.66% (active); with HS 578T breast it was 42%; in the experiment with NCI/ADR-RES ovarian, 9.77% (active).

Regarding `CS(=O)(=O)C1=CN(CCO)C(=O)N2CCCN=C12`, the growth in the experiment with SR leukemia was 115%; with OVCAR-8 ovarian it was 108%; in the experiment with OVCAR-5 ovarian, 99.4%; in the experiment on OVCAR-4 ovarian it was 115%; in the experiment with SK-OV-3 ovarian, 97.5%; in the experiment with OVCAR-3 ovarian, 105%. For the same compound, the growth in the experiment on HS 578T breast is 97%; in the experiment on NCI/ADR-RES ovarian, 106%.

`CNC(=O)c1cc(Oc2ccc3c(c2)sc2nc(-c4cc(OC)c(OC)c(OC)c4)cn23)ccn1`: the growth in the experiment on SR leukemia is 35.5%; in the experiment with OVCAR-8 ovarian it was 49.1%; with OVCAR-5 ovarian, 104%; in the experiment with OVCAR-4 ovarian, 46.2%; with SK-OV-3 ovarian, 77.7%; in the experiment on IGROV1 ovarian, 72.7%. Moreover, the growth in the experiment with OVCAR-3 ovarian was 71.9%; in the experiment on HS 578T breast, 70.2%; with NCI/ADR-RES ovarian, 63.5%.

As for `Clc1ccc2c(c1)N(c1ncnc3ccc(-c4cnc5[nH]ncc5c4)cc13)CC2`, the growth in the experiment on SR leukemia is 24.3%; in the experiment on OVCAR-8 ovarian it was 30%; in the experiment on OVCAR-5 ovarian, 20.3%; in the experiment on OVCAR-4 ovarian, 26.9%; in the experiment with SK-OV-3 ovarian it was -1.55% (active); in the experiment with IGROV1 ovarian, 0.128% (active). For the same compound, the growth is 24.5% in the experiment on OVCAR-3 ovarian, -17% (active) in the experiment with HS 578T breast and 40.4% with NCI/ADR-RES ovarian.

As for `CCCCC(=O)Nc1ncc(Cc2ccc(Cl)cc2)s1`, the growth with SR leukemia is 33.5%; in the experiment with RPMI-8226 leukemia, 86.2%; in the experiment with OVCAR-8 ovarian, 84.9%; in the experiment on OVCAR-4 ovarian, 80%; in the experiment with SK-OV-3 ovarian, 79.1%; in the experiment on IGROV1 ovarian, 66.5%. In addition, the growth in the experiment with HS 578T breast was 72.9%; with NCI/ADR-RES ovarian it was 48.4%.

Take `Cc1ccc(Cl)cc1Nc1nc(C(F)(F)F)ccc1C(=O)N/N=C/c1cccnc1`: the growth in the experiment on SR leukemia is -5.74% (active); with OVCAR-8 ovarian, 25.1%; in the experiment on OVCAR-5 ovarian it was 37.9%; with OVCAR-4 ovarian it was 8.59% (active); in the experiment with SK-OV-3 ovarian, -15.3% (active); with IGROV1 ovarian it was 8.35% (active). The growth with OVCAR-3 ovarian was 33.9%; with HS 578T breast, 39.9%; in the experiment on NCI/ADR-RES ovarian, 13.9%.

With `COC(=O)c1cc(-c2ccc(OC)cc2)[nH]c1N/N=C/c1c(Cl)cccc1Cl`, the growth is -16.4% (active) in the experiment on SR leukemia; 14.5% in the experiment with OVCAR-8 ovarian; 44.3% in the experiment on OVCAR-5 ovarian; 40.6% in the experiment on OVCAR-4 ovarian; 18.8% in the experiment on SK-OV-3 ovarian; 29% in the experiment with IGROV1 ovarian. Besides, the growth in the experiment with OVCAR-3 ovarian was -72.4% (active); in the experiment on HS 578T breast it was 0.353% (active); in the experiment on NCI/ADR-RES ovarian, 20%.

Regarding `O=C(NCCCN1CCOCC1)c1cccc(N2C(=O)/C(=C/c3ccc(F)cc3)SC2=S)c1`, the growth is 98.9% in the experiment on SR leukemia; 100% with OVCAR-8 ovarian; 104% in the experiment with OVCAR-5 ovarian; 93.8% with OVCAR-4 ovarian; 108% in the experiment on SK-OV-3 ovarian; 90.7% with IGROV1 ovarian. Also, the growth was 99.5% in the experiment with OVCAR-3 ovarian, 82.2% in the experiment with HS 578T breast and 98.5% in the experiment on NCI/ADR-RES ovarian.

`COC(=O)c1n[nH]c2ccc3nc(-c4cn[nH]c4C(F)(F)F)c4c(c3c12)CCCC4`: the growth with SR leukemia was 11.9%; in the experiment with OVCAR-8 ovarian, 34.6%; with OVCAR-5 ovarian, 70.2%; with OVCAR-4 ovarian, 62.5%; in the experiment on SK-OV-3 ovarian, 15.3%; with IGROV1 ovarian, 19.5%. Moreover, the growth with OVCAR-3 ovarian was 56.4%; in the experiment on HS 578T breast, 9.88% (active); in the experiment on NCI/ADR-RES ovarian, 83.7%.
